Measurements as given in the supplement of paper PMC10849652.
Of roughly 7,900 targets only a part is listed; those with a hit were picked by preference. About 0.6% of all pairs of compound and target were hits. Values without a mark were called inactive.

Assays:
Test in all cases: log2 fold change, soluble protein after heating vs DMSO (PISA); higher = thermal stabilisation; K562 cells, 10 uM, 30 min; active = over 0.2 and 3.5 SD of the protein, either way, in both replicates (recomputed)
[1] = compound: CC1=C(C=C(C=C1)NC(=O)C2=CC(=CC=C2)C(C)(C)C#N)NC3=CC4=C(C=C3)N=CN(C4=O)C
Method in brief: (§1)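 K562 cells (2×10^6 cells/mL) were treated with 10 μM compound for 30 min, and aliquots were heated for 3 min over 48°C-58°C. Pooled aliquots were extracted in PBS with 0.5% NP-40 at 4°C, and the supernatant after 21,000xg for 90 min was measured by TMTpro 16plex LC-MS/MS with channel sums equalised. Reported thermal stability, relative to control samples and from duplicates, is a log2 fold change.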

[2] = compound: CC1=C(C=C(C=C1)NC(=O)C2=CC(=CC=C2)N(C)C)NC(=O)C3=CC=C(C=C3)O
Method in brief: as §1

[3] = compound: CC1=CC=C(C=C1)SC2=C3C=C(SC3=CN=C2)C(=O)N
Method in brief: as §1

[4] = compound: CC1=NC(=CC=C1)C2=C(N=C(N2)C(C)(C)C)C3=CC4=NC=CN=C4C=C3
Method in brief: as §1

Nexturastat A = compound: CCCCN(Cc1ccc(C(=O)NO)cc1)C(=O)Nc1ccccc1 [Nexturastat A]
Method in brief: as §1

vemurafenib = compound: CCCS(=O)(=O)Nc1ccc(F)c(C(=O)c2c[nH]c3ncc(-c4ccc(Cl)cc4)cc23)c1F [vemurafenib]
Method in brief: as §1

[5] = compound: CCCS(=O)(=O)Nc1ccc(F)c(C(=O)c2c[nH]c3ncc(Cl)cc23)c1F
Method in brief: as §1

[6] = compound: CCCc1cc(C)[nH]c(=O)c1CNC(=O)c1cc(-c2ccnc(N3CCN(C)CC3)c2)cc2c1cnn2C(C)C
Method in brief: as §1

givinostat = compound: CCN(CC)Cc1ccc2cc(COC(=O)Nc3ccc(C(=O)NO)cc3)ccc2c1 [givinostat]
Method in brief: as §1

barasertib = compound: CCN(CCCOc1ccc2c(Nc3cc(CC(=O)Nc4cccc(F)c4)[nH]n3)ncnc2c1)CCOP(=O)(O)O [barasertib]
Method in brief: as §1

[7] = compound: CC[C@@H]1C(=O)N(C)c2cnc(Nc3ccc(C(=O)NC4CCN(C)CC4)cc3OC)nc2N1C1CCCC1
Method in brief: as §1

volasertib = compound: CC[C@@H]1C(=O)N(C)c2cnc(Nc3ccc(C(=O)N[C@H]4CC[C@H](N5CCN(CC6CC6)CC5)CC4)cc3OC)nc2N1C(C)C [volasertib]
Method in brief: as §1

[8] = compound: CC[C@H](C)N1C=C(C2=C(C=C(C=C21)C3=CN=C(C=C3)N4CCNCC4)C(=O)NCC5=C(C=C(NC5=O)C)C)C
Method in brief: as §1

epoxomicin = compound: CC[C@H](C)[C@@H](C(=O)N[C@@H]([C@@H](C)O)C(=O)N[C@@H](CC(C)C)C(=O)[C@]1(CO1)C)NC(=O)[C@H]([C@@H](C)CC)N(C)C(=O)C [epoxomicin]
Method in brief: as §1

[9] = compound: CCn1c(C(=O)N(C2CC2)C2CC2)cc2c3c(ncn3C)c(Nc3cc(C)n(C)n3)nc21
Method in brief: as §1

[10] = compound: CCn1cc(-c2ccnc3[nH]c(-c4cccc(CN(C)C)c4)cc23)c(-c2ccc(NC(=O)N(C)C)cc2)n1
Method in brief: as §1

[11] = compound: CN(C)CC(=O)Nc1ccc2[nH]c(=O)c3ccccc3c2c1
Method in brief: as §1

rosiglitazone = compound: CN(CCOC1=CC=C(C=C1)C[C@H]2C(=O)NC(=O)S2)C3=CC=CC=N3 (racemic) [rosiglitazone]
Method in brief: as §1

[12] = compound: CN1C2=C(C3=C1C(=O)N(N=C3)CC4=CC(=CC=C4)N)SC(=C2)S(=O)C
Method in brief: as §1

[13] = compound: CN1CCC(CNc2ccc3ncc(-c4cccc(OC(F)(F)F)c4)n3n2)CC1
Method in brief: as §1

Chain of UniProt A5PLN9 (A5PLN9 whole entry, looked up): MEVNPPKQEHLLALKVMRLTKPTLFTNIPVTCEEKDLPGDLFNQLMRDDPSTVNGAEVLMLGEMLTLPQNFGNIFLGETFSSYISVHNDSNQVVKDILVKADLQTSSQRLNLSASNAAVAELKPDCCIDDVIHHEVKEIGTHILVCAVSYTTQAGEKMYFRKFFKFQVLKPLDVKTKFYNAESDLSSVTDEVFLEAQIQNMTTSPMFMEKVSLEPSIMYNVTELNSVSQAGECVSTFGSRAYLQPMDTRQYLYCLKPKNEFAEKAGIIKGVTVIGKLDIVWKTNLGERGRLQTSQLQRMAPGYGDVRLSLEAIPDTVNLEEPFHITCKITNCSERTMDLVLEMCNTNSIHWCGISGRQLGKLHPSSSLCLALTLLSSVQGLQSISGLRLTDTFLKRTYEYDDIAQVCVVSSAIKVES
Chain of UniProt Q969X6 (Q969X6 whole entry, looked up): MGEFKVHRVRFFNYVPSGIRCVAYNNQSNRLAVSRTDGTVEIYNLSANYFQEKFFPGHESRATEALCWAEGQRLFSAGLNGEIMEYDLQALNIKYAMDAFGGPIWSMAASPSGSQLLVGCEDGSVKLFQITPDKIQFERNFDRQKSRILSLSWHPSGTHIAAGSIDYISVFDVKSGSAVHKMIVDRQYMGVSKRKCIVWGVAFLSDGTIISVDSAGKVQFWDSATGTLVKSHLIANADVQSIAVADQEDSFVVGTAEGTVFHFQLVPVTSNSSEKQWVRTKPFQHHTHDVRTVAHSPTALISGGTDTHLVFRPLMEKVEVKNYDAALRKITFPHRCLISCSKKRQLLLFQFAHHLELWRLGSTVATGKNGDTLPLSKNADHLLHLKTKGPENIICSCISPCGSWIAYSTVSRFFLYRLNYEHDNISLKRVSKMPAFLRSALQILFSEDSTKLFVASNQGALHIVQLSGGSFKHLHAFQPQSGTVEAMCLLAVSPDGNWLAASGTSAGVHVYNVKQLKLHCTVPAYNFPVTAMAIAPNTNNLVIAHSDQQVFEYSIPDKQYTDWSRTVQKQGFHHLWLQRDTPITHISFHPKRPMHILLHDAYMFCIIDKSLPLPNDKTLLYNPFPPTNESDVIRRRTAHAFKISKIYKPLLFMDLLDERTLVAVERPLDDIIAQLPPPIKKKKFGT
Chain of UniProt O00258 (O00258 whole entry, looked up): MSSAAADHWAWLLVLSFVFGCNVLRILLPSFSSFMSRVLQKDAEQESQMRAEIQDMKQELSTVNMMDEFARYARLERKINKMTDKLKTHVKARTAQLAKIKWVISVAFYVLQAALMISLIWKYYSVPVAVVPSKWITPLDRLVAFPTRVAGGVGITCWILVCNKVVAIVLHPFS
Chain of UniProt P13010 (P13010 whole entry, looked up): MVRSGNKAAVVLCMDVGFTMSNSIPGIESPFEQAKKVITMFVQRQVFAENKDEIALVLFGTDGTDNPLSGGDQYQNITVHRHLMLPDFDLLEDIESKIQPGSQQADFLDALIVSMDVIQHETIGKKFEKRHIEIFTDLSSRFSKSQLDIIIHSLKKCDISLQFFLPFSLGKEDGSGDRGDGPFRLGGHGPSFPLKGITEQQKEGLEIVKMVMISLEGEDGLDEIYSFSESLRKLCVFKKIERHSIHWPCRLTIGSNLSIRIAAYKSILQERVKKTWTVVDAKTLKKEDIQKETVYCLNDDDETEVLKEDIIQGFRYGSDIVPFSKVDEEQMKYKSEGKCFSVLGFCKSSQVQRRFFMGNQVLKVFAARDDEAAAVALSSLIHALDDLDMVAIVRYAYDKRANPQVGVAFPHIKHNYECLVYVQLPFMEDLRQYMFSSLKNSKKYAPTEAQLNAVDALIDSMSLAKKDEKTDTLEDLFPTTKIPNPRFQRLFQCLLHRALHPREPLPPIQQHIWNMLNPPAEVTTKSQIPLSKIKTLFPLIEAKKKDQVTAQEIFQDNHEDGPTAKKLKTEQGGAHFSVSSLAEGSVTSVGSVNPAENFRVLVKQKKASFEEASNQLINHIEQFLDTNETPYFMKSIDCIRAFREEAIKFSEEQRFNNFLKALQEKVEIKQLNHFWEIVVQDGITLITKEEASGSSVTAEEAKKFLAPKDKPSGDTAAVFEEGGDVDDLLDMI
Chain of UniProt P51809 (P51809 whole entry, looked up): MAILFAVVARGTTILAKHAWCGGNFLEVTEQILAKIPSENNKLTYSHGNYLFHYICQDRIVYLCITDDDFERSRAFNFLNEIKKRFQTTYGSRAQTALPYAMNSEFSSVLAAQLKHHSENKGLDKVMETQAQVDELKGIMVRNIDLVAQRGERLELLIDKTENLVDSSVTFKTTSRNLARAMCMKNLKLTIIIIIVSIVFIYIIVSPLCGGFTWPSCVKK
Chain of UniProt Q15061 (Q15061 whole entry, looked up): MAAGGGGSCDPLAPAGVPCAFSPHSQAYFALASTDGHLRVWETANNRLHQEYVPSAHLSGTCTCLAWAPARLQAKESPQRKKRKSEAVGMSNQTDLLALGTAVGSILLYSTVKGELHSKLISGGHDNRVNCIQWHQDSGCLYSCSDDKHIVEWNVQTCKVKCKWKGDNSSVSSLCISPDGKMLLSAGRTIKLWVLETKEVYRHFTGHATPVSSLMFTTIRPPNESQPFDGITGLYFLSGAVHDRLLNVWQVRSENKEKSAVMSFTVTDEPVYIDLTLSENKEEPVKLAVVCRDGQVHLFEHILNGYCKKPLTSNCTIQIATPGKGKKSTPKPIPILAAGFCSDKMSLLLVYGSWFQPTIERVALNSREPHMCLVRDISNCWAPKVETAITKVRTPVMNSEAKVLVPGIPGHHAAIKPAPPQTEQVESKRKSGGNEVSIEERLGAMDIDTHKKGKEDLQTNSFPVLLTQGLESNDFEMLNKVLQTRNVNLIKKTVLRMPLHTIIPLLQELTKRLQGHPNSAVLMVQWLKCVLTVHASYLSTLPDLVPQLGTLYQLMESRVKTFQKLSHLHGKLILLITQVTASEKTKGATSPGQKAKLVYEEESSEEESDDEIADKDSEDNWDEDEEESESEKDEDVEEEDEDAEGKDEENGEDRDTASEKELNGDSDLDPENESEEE
Chain of UniProt Q9NP79 (Q9NP79 whole entry, looked up): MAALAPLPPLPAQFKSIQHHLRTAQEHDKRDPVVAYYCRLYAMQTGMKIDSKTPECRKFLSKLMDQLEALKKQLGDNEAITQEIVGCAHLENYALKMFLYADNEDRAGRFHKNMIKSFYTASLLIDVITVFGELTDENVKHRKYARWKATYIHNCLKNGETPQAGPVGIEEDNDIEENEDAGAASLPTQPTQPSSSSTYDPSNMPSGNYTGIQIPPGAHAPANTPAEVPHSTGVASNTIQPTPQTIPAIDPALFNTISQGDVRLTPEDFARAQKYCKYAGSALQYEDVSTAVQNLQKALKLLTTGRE
Chain of UniProt Q9HAV4 (Q9HAV4 whole entry, looked up): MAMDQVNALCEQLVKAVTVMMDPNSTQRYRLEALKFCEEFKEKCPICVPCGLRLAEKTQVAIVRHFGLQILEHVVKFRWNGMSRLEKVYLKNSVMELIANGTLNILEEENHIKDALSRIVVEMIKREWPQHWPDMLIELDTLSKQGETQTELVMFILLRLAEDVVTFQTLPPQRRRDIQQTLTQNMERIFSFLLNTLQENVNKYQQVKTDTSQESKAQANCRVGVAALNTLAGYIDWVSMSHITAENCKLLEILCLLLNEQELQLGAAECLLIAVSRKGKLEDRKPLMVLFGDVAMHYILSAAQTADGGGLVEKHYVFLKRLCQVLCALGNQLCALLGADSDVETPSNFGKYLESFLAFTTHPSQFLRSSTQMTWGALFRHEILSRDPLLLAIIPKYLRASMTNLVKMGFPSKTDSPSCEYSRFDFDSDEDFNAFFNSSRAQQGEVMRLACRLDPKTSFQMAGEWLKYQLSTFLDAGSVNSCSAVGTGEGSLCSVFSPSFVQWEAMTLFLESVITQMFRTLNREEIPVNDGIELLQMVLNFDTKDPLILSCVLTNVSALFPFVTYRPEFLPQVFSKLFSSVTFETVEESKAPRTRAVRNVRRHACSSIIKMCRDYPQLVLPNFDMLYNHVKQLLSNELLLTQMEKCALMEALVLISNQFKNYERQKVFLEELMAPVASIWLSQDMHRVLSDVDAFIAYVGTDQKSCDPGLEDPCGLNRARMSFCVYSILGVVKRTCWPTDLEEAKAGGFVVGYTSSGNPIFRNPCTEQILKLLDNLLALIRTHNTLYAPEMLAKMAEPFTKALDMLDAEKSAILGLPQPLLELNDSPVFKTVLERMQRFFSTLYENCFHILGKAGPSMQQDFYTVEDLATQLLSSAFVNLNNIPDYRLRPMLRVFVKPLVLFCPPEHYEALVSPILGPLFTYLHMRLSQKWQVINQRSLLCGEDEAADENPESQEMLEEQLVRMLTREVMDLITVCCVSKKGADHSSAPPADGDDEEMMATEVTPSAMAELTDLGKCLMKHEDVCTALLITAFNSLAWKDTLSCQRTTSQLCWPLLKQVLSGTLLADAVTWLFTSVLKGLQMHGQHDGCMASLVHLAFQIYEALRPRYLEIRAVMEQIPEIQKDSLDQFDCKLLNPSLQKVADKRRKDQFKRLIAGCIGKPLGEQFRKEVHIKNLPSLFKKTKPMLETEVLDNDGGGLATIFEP
Chain of UniProt O00220 (O00220 whole entry, looked up): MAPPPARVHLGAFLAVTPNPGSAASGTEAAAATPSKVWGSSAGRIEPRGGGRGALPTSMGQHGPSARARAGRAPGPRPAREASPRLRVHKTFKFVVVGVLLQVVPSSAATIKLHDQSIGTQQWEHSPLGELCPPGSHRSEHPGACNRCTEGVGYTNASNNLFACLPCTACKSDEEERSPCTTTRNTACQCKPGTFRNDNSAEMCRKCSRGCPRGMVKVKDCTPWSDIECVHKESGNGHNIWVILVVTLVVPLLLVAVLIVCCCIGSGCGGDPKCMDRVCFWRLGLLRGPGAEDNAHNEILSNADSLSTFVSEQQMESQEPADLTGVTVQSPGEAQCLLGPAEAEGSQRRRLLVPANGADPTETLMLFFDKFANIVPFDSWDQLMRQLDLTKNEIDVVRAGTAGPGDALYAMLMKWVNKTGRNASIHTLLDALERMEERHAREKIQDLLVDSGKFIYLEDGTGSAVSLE

Target | log2 fold change [1] | log2 fold change [2] | log2 fold change [3] | log2 fold change [4] | log2 fold change (Nexturastat A) | log2 fold change (vemurafenib) | log2 fold change [5] | log2 fold change [6] | log2 fold change (givinostat) | log2 fold change (barasertib) | log2 fold change [7] | log2 fold change (volasertib) | log2 fold change [8] | log2 fold change (epoxomicin) | log2 fold change [9] | log2 fold change [10] | log2 fold change [11] | log2 fold change (rosiglitazone) | log2 fold change [12] | log2 fold change [13]
VAMP7 (UniProt P51809) | -0.014 | 0.011 | 0.053 | 0.005 | -0.069 | 0.022 | -0.01 | -0.016 | 0.011 | 0.017 | -0.057 | -0.019 | 0.009 | 0.045 | 0.012 | -0.026 | 0.014 | -0.022 | -0.07 | -0.181
UBE3D (UniProt Q7Z6J8) | -0.036 | 0.036 | -0.049 | 0.01 | -0.016 | 0.014 | 0.04 | 0.006 | -0.075 | 0.018 | -0.033 | -0.053 | 0.012 | 0.031 | 0.063 | -0.023 | -0.004 | 0.003 | -0.051 | -0.016
WDR43 (UniProt Q15061) | -0.015 | 0.018 | 0.009 | -0.001 | -0.097 | -0.027 | 0.012 | -0.061 | -0.007 | -0.033 | 0.029 | -0.029 | -0.04 | -0.026 | 0 | 0.036 | 0.004 | -0.025 | -0.04 | 0.192
UBC (UniProt P0CG48) | 0.007 | -0.091 | -0.001 | -0.032 | 0.151 | -0.016 | -0.08 | -0.017 | 0.028 | -0.018 | 0.065 | 0.087 | 0.015 | 0.401 (active) | 0.026 | 0.024 | 0.003 | 0.003 | -0.023 | 0.158
TNFRSF10A (UniProt O00220) | 0.006 | 0.035 | 0.016 | -0.015 | 0.089 | -0.073 | -0.044 | 0.004 | -0.042 | 0.016 | 0.046 | 0.001 | -0.02 | -0.047 | -0.037 | -0.104 | -0.123 | -0.053 | -0.02 | -0.007
WDR61 (UniProt Q9GZS3) | -0.026 | 0.024 | 0.001 | -0.027 | -0.035 | -0.072 | -0.115 | -0.02 | 0.026 | 0.038 | 0.067 | 0.102 | 0.035 | -0.029 | 0.011 | 0.035 | -0.011 | 0.095 | -0.066 | -0.247 (active)
WRB (UniProt O00258) | -0.046 | -0.11 | -0.007 | -0.023 | -0.25 (active) | 0.108 | -0.037 | -0.074 | 0.032 | -0.014 | 0.011 | 0.057 | -0.071 | -0.059 | -0.021 | -0.02 | -0.024 | -0.025 | 0.029 | -0.016
VPS33B (UniProt Q9H267) | -0.05 | -0.037 | -0.015 | -0.02 | 0.032 | 0.087 | 0.069 | 0.111 | 0.029 | 0.088 | -0.129 | -0.378 | 0.284 (active) | 0.022 | -0.065 | -0.039 | 0.048 | 0.073 | 0.091 | -0.218
TUT4 (UniProt Q5TAX3) | -0.124 | -0.106 | -0.081 | -0.121 | 0.449 | -0.129 | -0.008 | -0.124 | 0.069 | 0.027 | -0.064 | -0.229 | -0.15 | -0.219 | -0.041 | 0.046 | 0.018 | -0.012 | 0.566 (active) | -0.235
WAPL isoform 3 (UniProt Q7Z5K2) | -0.038 | -0.109 | 0.056 | -0.006 | -0.134 | 0.097 | 0.083 | -0.054 | 0.149 | 0.201 | -0.183 | -0.61 (active) | 0.164 | 0.101 | -0.038 | 0.015 | 0.104 | -0.06 | -0.018 | -0.246
TRAPPC13 isoform 5 (UniProt A5PLN9) | 0.022 | 0.008 | 0.006 | 0.043 | 0.024 | 0.074 | 0.113 | 0.095 | 0.025 | 0.002 | -0.055 | -0.34 | 0.044 | -0.014 | -0.072 | -0.068 | 0.078 | 0.087 | 0.042 | -0.187
TNNC2 (UniProt P02585) | -0.064 | 0.037 | 0.002 | -0.024 | -0.011 | 0 | -0.016 | -0.045 | -0.037 | -0.004 | 0.042 | 0.07 | -0.031 | -0.037 | 0.016 | 0.04 | -0.006 | 0.006 | -0.053 | -0.015
XRCC5 (UniProt P13010) | 0.073 | -0.08 | 0.044 | 0.143 | 0.033 | 0.115 | 0.189 | 0.109 | 0.234 | 0.143 | -0.172 | -0.482 | 0.207 | 0.069 | -0.103 | 0.009 | 0.169 | 0.114 | 0.124 | -0.087
VTA1 (UniProt Q9NP79) | 0.011 | -0.019 | 0.044 | 0.034 | -0.041 | 0.042 | 0.082 | -0.065 | -0.005 | 0.041 | -0.172 | -0.291 (active) | 0.06 | 0.024 | 0.026 | -0.045 | 0.048 | 0.016 | -0.041 | -0.079
UTP4 (UniProt Q969X6) | -0.036 | 0.029 | 0.009 | -0.007 | -0.06 | -0.028 | -0.021 | -0.019 | -0.033 | -0.005 | 0.032 | 0.006 | -0.017 | -0.02 | 0.001 | 0.043 | -0.036 | -0.006 | -0.061 | 0.233 (active)
XPO5 (UniProt Q9HAV4) | 0.031 | -0.039 | 0.054 | 0.031 | -0.053 | 0.013 | 0.056 | 0.014 | -0.029 | 0.029 | -0.122 | -0.263 (active) | 0.063 | 0.073 | 0.01 | -0.04 | 0.018 | 0.035 | -0.027 | -0.302 (active)
